Screening data (PubChem)
esBAF inh: SWI/SNF esBAF complex inhibition. mouse ES cells, Bmi1-luciferase knock-in reporter, 24 h; 100% = twice the neutral-well signal. reporter increase, % at 12.5 µM. 350,000 tested, 2% active. AID 602393; in the data active means activation above about 40%; inconclusive means no clear call, values can overlap the other calls;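 further: a rise in the Bmi1 reporter signal indicates esBAF inhibition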
DYRK1A inh: inhibitors of rat Dyrk1A kinase | Q63470 | ADP-Glo luminescence, NFATc1 peptide | inhibition, % at 12.5 µM | 310,000 tested, 0.43% active | AID 504441; in the data active means inhibition above about 50%
CDK5 p35 inh: blocks human CDK5/p35 kinase activity; Q00535+Q15078; Recombinant CDK5/p35, ADP-Glo luminescence, 60 min; inhibition, % at 10 µM; 330,000 tested, 0.01% active;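 active means highest replicate inhibition of at least 50% and at least 75% of replicates reaching 50%; inconclusive means only one of the two criteria met; inactive means both criteria failed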
Target sequence (Q00535 whole entry, looked up): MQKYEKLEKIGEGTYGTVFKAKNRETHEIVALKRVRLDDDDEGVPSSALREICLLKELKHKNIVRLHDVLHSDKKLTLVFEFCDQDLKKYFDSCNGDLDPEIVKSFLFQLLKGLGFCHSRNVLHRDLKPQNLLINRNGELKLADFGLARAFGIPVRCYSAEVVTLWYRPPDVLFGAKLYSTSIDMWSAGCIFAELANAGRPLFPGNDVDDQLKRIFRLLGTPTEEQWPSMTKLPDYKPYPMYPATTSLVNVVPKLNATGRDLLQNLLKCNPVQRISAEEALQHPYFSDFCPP
Target sequence (Q15078 whole entry, looked up): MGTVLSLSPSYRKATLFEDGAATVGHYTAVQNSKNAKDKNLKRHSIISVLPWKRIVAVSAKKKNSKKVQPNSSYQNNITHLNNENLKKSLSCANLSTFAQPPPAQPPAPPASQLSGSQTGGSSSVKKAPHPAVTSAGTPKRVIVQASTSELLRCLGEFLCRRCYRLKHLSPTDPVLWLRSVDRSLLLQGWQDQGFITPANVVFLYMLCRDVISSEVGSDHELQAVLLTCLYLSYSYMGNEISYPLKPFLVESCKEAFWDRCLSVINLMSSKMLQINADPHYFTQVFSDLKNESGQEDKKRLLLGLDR
Rtt109 HAT inh: C. albicans Rtt109 histone acetyltransferase inhibition. Q5AAJ8. purified Rtt109/Vps75, ThioGlo CoA-SH fluorescence, 4 h. inhibition, % at 34.9 µM. 330,000 tested, 0.16% active;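 active means inhibition of at least 50% in every replicate; inconclusive means best replicate reaches 50% inhibition but some replicates fall short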
SMARCA2 act: increases SMARCA2 function in MMTV reporter cells; MG213 cells, MMTV-luciferase reporter, dexamethasone, overnight; activation, % at 9.1 µM; 370,000 tested, 1% active; AID 652017; in the data active means activation above about 7.8%
dFosB activator: activators of mouse delta FosB homodimer. P13346. purified delta FosB, TAMRA-CDK5 oligo fluorescence polarization; percent of positive-control signal above neutral wells. activation, % at 25 µM. 340,000 tested, 0.99% active. AID 493131;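 active means mean activation above about 17%, with every replicate also reaching it, limit read from the data, passing the limit was not always enough; inconclusive means only one of the two conditions met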
SMARCA2 conf: confirmation of SMARCA2 (BRM) function activators | 3,500 tested, 30% active | activation, % at 9.1 µM | AID 652260 | shares compounds with SMARCA2 act | MG213 cells, MMTV-luciferase with dexamethasone, luminescence, overnight; MG213 cells expressing E1A, Rb sequestered; DMSO wells 0%, reference activator 100%;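 active means activation above its plate's cutoff, the mean activation of tested wells plus 3 SD, cut at about 7.9% in these data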
GAL4-VP16 Luc: counter-screen for SMARCA2 activators: GAL4-VP16 luciferase reporter activation; shares compounds with SMARCA2 act; HEK293 GAL4-VP16 pG5luc reporter, luciferase luminescence; scaled: DMSO wells 0%, SAHA wells 100%; activation, % at 9.1 µM; 3,500 tested, 41% active;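 active means activation above the solvent-only control well mean plus 3 SD, averaged across control plates, cut at about 5.2% in these data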
Of the large screens only hits and unclear results are named; the others gave an inactive call (follow-up assays come after a bar, where shown). An excerpt weighted towards active compounds, which were near 3.2% of everything screened.

O=C(NCCc1nc2ccccc2[nH]1)c1ccc(Cl)c([N+](=O)[O-])c1	none (no result: esBAF inh)
N=C1/C(=C/c2cccs2)C(=O)N=C2SN=C(SCc3ccccc3)N12	none
O=C(Nc1ccc(-c2ccccc2)cc1)[C@@H]1[C@@H](CO)[C@@H]2Cn3c(cccc3=O)[C@H]1N2Cc1cncnc1	none (no result: DYRK1A inh, CDK5 p35 inh, Rtt109 HAT inh, SMARCA2 act, dFosB activator)
O=C1/C(=C/c2cccs2)Cc2ccccc21	SMARCA2 act 9.6 | SMARCA2 conf 8.3 | GAL4-VP16 Luc inactive
COC(=O)c1c(C)[nH]c(C(=O)CN2C(=O)C3CC=CCC3C2=O)c1C (configuration not stated)	esBAF inh inconclusive, SMARCA2 act 9.0 (no result: DYRK1A inh) | SMARCA2 conf inactive | GAL4-VP16 Luc inactive
O=C(c1cc2cc(Br)ccc2o1)N1CCN(c2ccccc2)CC1	SMARCA2 act 8.1 | SMARCA2 conf inactive | GAL4-VP16 Luc inactive
O=C(C[C@H]1CC[C@H]2[C@@H](COC[C@@H](O)CN2S(=O)(=O)c2ccc(Cl)cc2)O1)NCc1ccc(Cl)c(Cl)c1	none (no result: DYRK1A inh, CDK5 p35 inh, Rtt109 HAT inh, SMARCA2 act, dFosB activator)
O=C1NC(=S)N/C1=C/c1cc2c(cc1[N+](=O)[O-])OCO2	SMARCA2 act 11.0 | SMARCA2 conf inactive | GAL4-VP16 Luc inactive
COc1ccc(-c2csc(C(O)c3cccnc3)n2)cn1 (configuration not stated)	none (no result: DYRK1A inh, CDK5 p35 inh, Rtt109 HAT inh, dFosB activator)
CN(C)CCNc1cccc2sc3ccc(O)cc3c(=O)c12	SMARCA2 act 15.6 (no result: esBAF inh, DYRK1A inh, CDK5 p35 inh, Rtt109 HAT inh, dFosB activator) | SMARCA2 conf 31.5 | GAL4-VP16 Luc 8.4
Nc1c(C(=O)Nc2ccc(F)cc2)sc(=S)n1-c1ccccc1F	esBAF inh 54, SMARCA2 act 8.4 (no result: DYRK1A inh) | SMARCA2 conf inactive | GAL4-VP16 Luc inactive
CN(C(=O)C1CCC(=O)N(Cc2cccc(F)c2)C1)C1CCCCC1 (configuration not stated)	esBAF inh 96.7, SMARCA2 act 9.1 | SMARCA2 conf 10.9 | GAL4-VP16 Luc 12.6
O=C(NC(=S)Nc1cccc(NC(=O)c2ccccc2Cl)c1)c1cccs1	none
Cc1nn(C)cc1/C=N/NC(=O)c1ccco1	SMARCA2 act 9.1 (no result: DYRK1A inh) | SMARCA2 conf inactive | GAL4-VP16 Luc inactive
O=C(Cc1cccnc1)N[C@H]1CC[C@H](CCNS(=O)(=O)c2ccccc2Cl)O[C@@H]1CO	none (no result: DYRK1A inh, CDK5 p35 inh, Rtt109 HAT inh, SMARCA2 act, dFosB activator)
COC(=O)C1=C(C)N(Cc2ccccc2C(F)(F)F)C(=NCc2ccccc2)NC1c1ccc(C(F)(F)F)cc1 (configuration not stated)	none (no result: esBAF inh, DYRK1A inh, CDK5 p35 inh, Rtt109 HAT inh, dFosB activator)
Cc1nc(-c2cc(C#N)c(Sc3ccc(Cl)cc3Cl)nc2C)cs1	SMARCA2 act 10.2, dFosB activator inconclusive | SMARCA2 conf inactive | GAL4-VP16 Luc inactive
CC(C)n1nnnc1C1c2ccccc2C(=O)N1CCc1ccccc1F (configuration not stated)	SMARCA2 act 8.8 (no result: esBAF inh, DYRK1A inh, CDK5 p35 inh, Rtt109 HAT inh, dFosB activator) | SMARCA2 conf inactive | GAL4-VP16 Luc 7.4
CCCCNC(=O)c1cc2c(=O)n3cccc(C)c3nc2n(Cc2ccncc2)c1=N	SMARCA2 act 9.7 | SMARCA2 conf 12.6 | GAL4-VP16 Luc inactive
O=C(CCC(NC(=O)OCc1ccccc1)C(=O)OCc1ccccc1)NCC(=O)OCc1ccccc1 (configuration not stated)	none
Nc1nc(Nc2ccccc2F)sc1C(=O)c1ccccc1	SMARCA2 act 8.2 (no result: esBAF inh) | SMARCA2 conf 13 | GAL4-VP16 Luc 6.9
O=C(O)c1cccc([N+](=O)[O-])c1C(=O)Nc1ccc2ccccc2c1	none
O=c1oc(Nc2cccc(F)c2)nc2ccccc12	none
CCC(=O)Nc1cc(C(=O)OCC(=O)c2ccccc2)ccc1C	SMARCA2 act 11 (no result: esBAF inh) | SMARCA2 conf inactive | GAL4-VP16 Luc 7.7
C/C(=N\N1C(=O)c2ccccc2NC1c1ccccc1)c1ccccc1O (configuration not stated)	SMARCA2 act 9.9 | SMARCA2 conf inactive | GAL4-VP16 Luc 5.7
O=C(N/N=C/C(Br)=C\c1ccccc1)c1cccs1	SMARCA2 act 18.2 (no result: esBAF inh, DYRK1A inh, CDK5 p35 inh, Rtt109 HAT inh, dFosB activator) | SMARCA2 conf inactive | GAL4-VP16 Luc 11.0
CC(C)Oc1ccccc1C1Nc2ccccc2C(=O)N1c1ccc2c(c1)OCCO2 (configuration not stated)	none
CCOc1ccccc1N1CCN(C(=S)NCc2ccco2)CC1	SMARCA2 act 8.1 (no result: esBAF inh) | SMARCA2 conf inactive | GAL4-VP16 Luc inactive
Cc1ccc2c(c1)N(CC(=O)NCC(C)c1ccccc1)C(=O)c1cccnc1O2 (configuration not stated)	SMARCA2 act 12.1 | SMARCA2 conf inactive | GAL4-VP16 Luc inactive
COc1cc(/C=N/NS(=O)(=O)c2ccc(C)cc2)ccc1OCc1ccc(C(=O)O)cc1	SMARCA2 act 9.4 (no result: esBAF inh) | SMARCA2 conf 19 | GAL4-VP16 Luc 14
O=C(Nc1cccc(O)c1)c1cc(-c2ccccc2Cl)on1	none
Cn1c(SCC(=O)Nc2ccc(S(=O)(=O)Nc3nccs3)cc2)nc2sc3c(c2c1=O)CCCC3	SMARCA2 act 11.0 (no result: esBAF inh, DYRK1A inh, CDK5 p35 inh, Rtt109 HAT inh, dFosB activator) | SMARCA2 conf inactive | GAL4-VP16 Luc inactive
COc1cccc(-c2cnc3c(NC=O)cc(-c4cccc(C(=O)N(C)C)c4)cn23)c1	SMARCA2 act 12 (no result: DYRK1A inh, CDK5 p35 inh, Rtt109 HAT inh, dFosB activator) | SMARCA2 conf inactive | GAL4-VP16 Luc inactive
CCCN1C[C@@H](C)[C@H](OC)CN(C)C(=O)c2cc(NC(=O)c3ccc4c(c3)OCO4)ccc2OC[C@H]1C	none (no result: DYRK1A inh, CDK5 p35 inh, Rtt109 HAT inh, SMARCA2 act, dFosB activator)
O=C(NCCCO)/C(=C/c1ccc(-c2cccc([N+](=O)[O-])c2)o1)NC(=O)c1ccccc1	none
COc1ccc(C(=O)Nc2ccc3c(c2)C(=O)N(C)C[C@@H](OC)[C@@H](C)CN(C(C)=O)[C@@H](C)CO3)cc1	none (no result: DYRK1A inh, CDK5 p35 inh, Rtt109 HAT inh, SMARCA2 act, dFosB activator)
CCCC(=O)Nc1nc2ccc(OCC)cc2s1	none
Nc1c(-c2ccccc2)c(CN2CCOCC2)nn1-c1ccccc1	SMARCA2 act 12 (no result: esBAF inh, Rtt109 HAT inh) | SMARCA2 conf inactive | GAL4-VP16 Luc inactive
CCCNC(=O)NC[C@H]1[C@H](c2ccc(C3=CCCC3)cc2)[C@H](CO)N1C(=O)CC	none (no result: DYRK1A inh, CDK5 p35 inh, Rtt109 HAT inh, SMARCA2 act, dFosB activator)
Oc1ccc(-c2nc3ccccc3s2)c(O)c1	SMARCA2 act 14 (no result: esBAF inh) | SMARCA2 conf inactive | GAL4-VP16 Luc 10
Cc1ccc(C(=O)NCCc2nc3ccccc3[nH]2)cc1[N+](=O)[O-]	SMARCA2 act 8.6 (no result: esBAF inh) | SMARCA2 conf inactive | GAL4-VP16 Luc inactive
COc1ccc(S(=O)(=O)N(C)C[C@H]2Oc3c(NC(=O)Nc4ccc(F)cc4)cccc3C(=O)N([C@@H](C)CO)C[C@H]2C)cc1	none (no result: DYRK1A inh, CDK5 p35 inh, Rtt109 HAT inh, SMARCA2 act, dFosB activator)
CCCN1C[C@H](C)[C@H](OC)CN(C)C(=O)c2cc(NC(=O)c3cccc(F)c3)ccc2OC[C@H]1C	none (no result: DYRK1A inh, CDK5 p35 inh, Rtt109 HAT inh, SMARCA2 act, dFosB activator)
CC(C)n1nnnc1C1c2ccccc2C(=O)N1CCc1c[nH]c2ccccc12 (configuration not stated)	none (no result: esBAF inh, DYRK1A inh, CDK5 p35 inh, Rtt109 HAT inh, dFosB activator)
CC(=O)Nc1ccc2c(c1)ncn2-c1ccccc1	SMARCA2 act 11.6 | SMARCA2 conf 15.7 | GAL4-VP16 Luc 7.3
O=C(NC1CC1)c1scc2c1OCCO2	SMARCA2 act 8.2 | SMARCA2 conf inactive | GAL4-VP16 Luc inactive
